Source: the supplement of paper PMC11417369
± gives the standard deviation of the averaged measurements. In all, about 25,000 sequences were measured (“ln(normalized median fluorescence intensity)”: median about 10, highest 2% from about 12 on). This is one part of a sample in which the highest values are shown more often than they occur.

Tested on: PfAP2-G AP2 domain (GST-tagged)
Test: gcPBM binding intensity (ln(normalized median fluorescence intensity)); higher = stronger DNA binding
How it was run: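 Each value is the highest Masliner-normalised natural-log median intensity across replicate spots of either orientation of a probe. The probes were primer-extended double-stranded 36-bp intergenic genomic sequences on an Agilent 4 × 180k array, alongside negative controls, exposed for 1 h to GST-tagged P. falciparum DNA-binding domains expressed in E. coli. Bound protein was picked up with Alexa488 anti-GST antibody and scanned at 488 nm.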

Compared with “CCATGTCAAACATTTGCACACAAAAAAATAAAAATT [CACACA_site4546]”, “TAATTTAAAAATATAAATGTTTCACTTATATATTTT [TGCATGCA_negctrl_site399]” is lower in “gcPBM binding intensity (ln)” value: 10.2 ± 0.31 for the first, 9.41 ± 0.27 for the second.

“TAAGTATAAAAAAATAGTACAATTATGAAATATCGT [XGTACX_site2529]” and “AAAAATAGTATAAGTAGTACAACTGAAAAGTTATGT [XGTACX_site7488]” are within error of each other in “gcPBM binding intensity (ln)” value: 11.2 ± 0.71 for the first, 11.6 ± 0.86 for the second.

“GAAAAGTAGACAATATGTACATATAGTATTTATAAA [XGTACX_site878]” and “ATTCTGAATGTTATGCGTACATATTAATCCTATTTA [XGTACX_site1216]” are within error of each other in “gcPBM binding intensity (ln)” value: 11.1 ± 0.69 for the first, 11.5 ± 0.93 for the second.

“TGTTCTAATATTTGTTGTACATTTACATTTCTCTCT [XGTACX_site2585]” and “GAAAAAAAAAAAAGGGGTACATTTATTTTATCAATA [XGTACX_site8331]” are within error of each other in “gcPBM binding intensity (ln)” value: 11.1 ± 0.56 for the first, 11.5 ± 1 for the second.

“TTCAAAGGGAAATTAACACACACATATATATATATA [CACACA_site8777]” and “ATATATAACGGGCACACACACATTTACGTATGAATA [CACACA_site1833]” are within error of each other in “gcPBM binding intensity (ln)” value: 10.2 ± 0.67 for the first, 10.7 ± 0.43 for the second.

Going from “AAAAATGAAAGGTGTACACATACAAACATAGAAAGA [CACACA_site5020]” to “AAAAAAGAAACAAACACACATACATACAAACAAACA [CACACA_site142]”, the “gcPBM binding intensity (ln)” value falls from 11.7 ± 0.94 to 10.3 ± 0.28.

“TATAGGTATGTATGTACACACAAAAAATGGAATATA [CACACA_site7704]” and “AATAATAGAAAAAGGTGTACTTATAAACATATACAC [XGTACX_site6921]” are within error of each other in “gcPBM binding intensity (ln)” value: 11.4 ± 0.76 for the first, 11.5 ± 0.83 for the second.

“TTCTAAAAAGGGTGTACACAAACGAATGGAAAATAA [CACACA_site5483]” and “AAGGTGGGAAAAAATAGTACACAACAAAAATGTATG [XGTACX_site8741]” are within error of each other in “gcPBM binding intensity (ln)” value: 11.6 ± 0.94 for the first, 11.7 ± 1 for the second.

First: AAATGGAAAAGGTGTACACAAAAAAAAGGGAAAAGC [CACACA_site5331]
Second: GAAAACAAAATGGTAACACACAAATGTAAATAGTAT [CACACA_site2113]
The “gcPBM binding intensity (ln)” value of the first is higher: 11.7 ± 1.2 for the first, 10.14 ± 0.064 for the second.

“AAAAAAAATGAAAGGTGTACACATACAAACATAGAA [XGTACX_site3517]” and “AACACCAAACAAAGGTGTACATATAGGAAAAAATCT [XGTACX_site1006]” are within error of each other in “gcPBM binding intensity (ln)” value: 11.7 ± 0.88 for the first, 11.3 ± 0.81 for the second.

“GGAAAATGAAAACAAGGTACACATAAGAACAAACAA [XGTACX_site1221]” and “ATATATATGTATGTATGTACACACAAAAAATGGAAT [XGTACX_site7879]” are within error of each other in “gcPBM binding intensity (ln)” value: 11.4 ± 0.87 for the first, 11.5 ± 0.79 for the second.

“CACAAATATACAAATACACACAAATATACACATATA [CACACA_site7176]” and “ACCTAAAATAACTACACACACATAAAAAAAAAAAAA [CACACA_site2529]” are within error of each other in “gcPBM binding intensity (ln)” value: 10.2 ± 0.085 for the first, 10.1 ± 0.47 for the second.

Going from “GTATGTATATATGTATGTACTTATGTATCATTATTA [XGTACX_site2438]” to “AAAAAACACCCATACACACACACACCGATATATATA [CACACA_site5808]”, the “gcPBM binding intensity (ln)” value falls from 11.2 ± 0.83 to 10.1 ± 0.18.

“TATATATATTTTTGAAGTACTTATTACACTAGCATT [XGTACX_site8965]” and “ATTTTCTTATATATATTTTGTATATATTTTGTACAT [CACACA_negctrl_site1496]” are within error of each other in “gcPBM binding intensity (ln)” value: 11.2 ± 0.61 for the first, 10.5 ± 0.39 for the second.

“TTTTATGGAAAGTGTTGTACATATTTTTGTATATGT [XGTACX_site7356]” and “AATTAACCGTGACACACACACATATAAATATAAATA [CACACA_site7790]” are within error of each other in “gcPBM binding intensity (ln)” value: 11.4 ± 0.76 for the first, 10.3 ± 0.47 for the second.

“TATTGTTCTTATTTAGTGCATATATAATATAATATA [GTGCAC_site9827]” and “ACAAAATTTACAAAATGTACAAAATTTACAAAATAT [XGTACX_site3542]” are within error of each other in “gcPBM binding intensity (ln)” value: 10.3 ± 0.33 for the first, 10.8 ± 0.49 for the second.

Going from “TAATAAAAAATATATACACACAAATAAATAAATAAA [CACACA_site4037]” to “TGCCTATTTTGGATGTGTACACATATATATATTTAT [XGTACX_site6741]”, the “gcPBM binding intensity (ln)” value rises from 9.77 ± 0.071 to 11.7 ± 0.88.

“ATATATATTTATATATGTACATATTTTTGTGTATTT [XGTACX_site1183]” and “CTATTTTGGATGTGTACACATATATATATTTATATT [CACACA_site5706]” are within error of each other in “gcPBM binding intensity (ln)” value: 11.3 ± 0.79 for the first, 11.7 ± 0.85 for the second.

“ATATTTATATATATATGTACATATGTGTGTTTTTAT [XGTACX_site3956]” and “TACATATTTTTTATATGTACATATTTTTTATGTGTA [XGTACX_site442]” are within error of each other in “gcPBM binding intensity (ln)” value: 10.9 ± 0.51 for the first, 11.4 ± 0.77 for the second.

“CATATTAAGATGTGTACACATTTTTATTTTTTTTTT [CACACA_site4425]” and “TTTATTGAACGTACACATATATATATGTATATATTT [TGCATGCA_negctrl_site141]” are within error of each other in “gcPBM binding intensity (ln)” value: 11.6 ± 0.93 for the first, 11.3 ± 0.88 for the second.

“ATTTTTGTACACTTCTTTTTTTTTTTTCTTTTATGT [CACACA_negctrl_site1323]” and “AAAAAAAAATCATATTGTACGTAAAAAAAAAAAAAA [XGTACX_site476]” are the same in “gcPBM binding intensity (ln)” value: 11.4 ± 0.68 for the first, 11.4 ± 1 for the second.

“TATTTATACTAATATGCATGTAATCGAAATACAGCT [TGCATGCA_site457]” and “AATATGGTTATATATATATATATATATATATATATT [GTGCAC_negctrl_site566]” are within error of each other in “gcPBM binding intensity (ln)” value: 9.685 ± 0.078 for the first, 9.67 ± 0.071 for the second.

“TCTTTTTGTTCGTGTACACACATGAAATTTATAAAA [CACACA_site1619]” and “TTTCTTTTTGTTCGTGTACACACATGAAATTTATAA [CACACA_site8466]” are within error of each other in “gcPBM binding intensity (ln)” value: 11.8 ± 1.1 for the first, 11.6 ± 0.86 for the second.

“TGAAATAAAATTTGTACACACATATATATATATATA [CACACA_site586]” and “GAACCGTGCAAATGTTGTACACTTTAAAAATATTCT [XGTACX_site4488]” are within error of each other in “gcPBM binding intensity (ln)” value: 11.1 ± 0.81 for the first, 11.6 ± 0.84 for the second.

“AGGTGCAAAAATAAAACATGCAAAAATAAAAATGAA [TGCATGCA_site502]” and “TTACCTCTTTGAAATATACACACTAAACATATCAAC [CACACA_site2455]” are the same in “gcPBM binding intensity (ln)” value: 10.07 ± 0.028 for the first, 10.1 ± 0.13 for the second.

“CACAAACAAAAACACACACACACACCGACAAAAATG [CACACA_site5362]” and “ACATACATACCCCCACGTACGTACCGAAACACCACC [XGTACX_site1982]” are within error of each other in “gcPBM binding intensity (ln)” value: 10.5 ± 0.38 for the first, 11.5 ± 0.74 for the second.

“ACATACATACACCCACGTACGTACCGAAACACCACC [XGTACX_site1212]” and “AACATACAGAAACACACACACACACCCACACCCACA [CACACA_site493]” are within error of each other in “gcPBM binding intensity (ln)” value: 11.7 ± 1.1 for the first, 10.4 ± 0.31 for the second.

Compared with “TTTGTAATAAACTACTTTTTTTTTTTTTTTTTTTTT [CACACA_negctrl_site571]”, “ATATACATATAGGATGCACACATAATTCAAATACAA [CACACA_site8120]” is lower in “gcPBM binding intensity (ln)” value: 10.9 ± 0.35 for the first, 10.1 ± 0.22 for the second.
